Source: PubChem BioAssay (NCI)
This is part of a sample that, as a whole, favours compounds with a hit. Of some 79,000 tested, about 15% had one in any assay. Values without a mark were called inactive. Calls of active or inactive are those of the source. Rule as the data show it: active = growth inhibition above about 70%; inactive = the rest.

What was measured:
[1] = NCI Yeast Anticancer Drug Screen. Data for the rad50 strain (AID 155);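 also: 0% = growth of vehicle-only cultures of the same strain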; conditions: S. cerevisiae rad50 strain growth inhibition, hits give high values
Method in brief: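 Yeast carrying a defined DNA repair defect were exposed to test compounds, and growth was compared with vehicle-treated controls to give percent inhibition.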

[2] = NCI Yeast Anticancer Drug Screen. Data for the mec2-1 strain (AID 157); conditions: S. cerevisiae mec2-1 strain, hits give high values
Method in brief: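 Growth inhibition is read against vehicle-treated controls after compound exposure of the mec2-1 yeast strain, which is defective in DNA damage repair or cell cycle control.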

[3] = NCI Yeast Anticancer Drug Screen. Data for the sgs1 mgt1 strain (AID 161);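 also: 0% = growth of cultures given vehicle only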; conditions: S. cerevisiae sgs1 mgt1 strain, hits give high values
Method in brief: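 Yeast cells carrying a defined DNA-repair defect were exposed to test compounds. Growth inhibition was measured relative to vehicle-treated controls.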

[4] = NCI Yeast Anticancer Drug Screen. Data for the cln2 rad14 strain (AID 165);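 also: 0% = growth equal to vehicle treated cultures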; conditions: S. cerevisiae cln2 rad14 strain, hits give high values
Method in brief: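 Growth inhibition, relative to vehicle-treated controls, is the read-out. The test organism is a yeast strain with defined genetic alterations, cln2 rad14.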

[5] = NCI Yeast Anticancer Drug Screen. Data for the bub3 strain (AID 167); conditions: S. cerevisiae bub3 mutant strain, hits give high values
Method in brief: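 Compounds were applied to a genetically altered yeast strain carrying a cell-cycle control defect. Growth inhibition was scored against vehicle-treated controls.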

[6] = NCI Yeast Anticancer Drug Screen. Data for the mlh1 rad18 strain (AID 175); conditions: S. cerevisiae mlh1 rad18 strain growth inhibition, hits give high values
Method in brief: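 Cells of a genetically altered yeast strain, deficient in DNA damage repair, were treated with compound. Their growth was then compared with that of vehicle-treated cultures to give inhibition.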

[7] = at 5.0 µM (retest, dose inferred, filed as 0.5)
[8] = at 50.0 µM (retest, dose inferred, filed as 5.0)

SMILES	growth inhibition [1, 7]	growth inhibition [1, 8]	growth inhibition ([1]; at 50.0 µM)	growth inhibition [2, 7] [%]	growth inhibition [2, 8]	growth inhibition ([2]; at 50.0 µM)	growth inhibition [3, 7] [%]	growth inhibition [3, 8]	growth inhibition ([3]; at 50.0 µM)	growth inhibition [4, 7] [%]	growth inhibition [4, 8]	growth inhibition ([4]; at 50.0 µM)	growth inhibition [5, 7] [%]	growth inhibition [5, 8]	growth inhibition ([5]; at 50.0 µM)	growth inhibition [6, 7] [%]	growth inhibition [6, 8]	growth inhibition ([6]; at 50.0 µM)
O=c1c2c(F)c(F)c(F)c(F)c2sc2nccn12	15%	100% (active)	89% (active)	40	100% (active)	91.2% (active)	2	99% (active)	84.8% (active)	5	99% (active)	90.2% (active)	27	100% (active)	89.5% (active)	46	99% (active)	86.8% (active)
Cc1c(CCCl)c(N=[N+]=[N-])n2c(nc3ccccc32)c1C#N	31%	46%	83.8% (active)	27	45%	71.2% (active)	23	51%	56.6%	20	34%	63.4%	23	57%	78.2% (active)	28	48%	56.5%
CC1([N+](=O)[O-])C(=O)C2(N3CCCCC3)CCCC2C1c1ccccc1 (stereo not given)	3%	10%	15.5%	3	21%	8.6%	6	8%	19%	5	-1%	36.2%	1	13%	12%	1	20%	16.5%
Nc1c(/C=C/c2cc3ccc(C4=NCCN4)cc3[nH]2)[nH]c2cc(C3=NCCN3)ccc12	78% (active)	97% (active)	89.3% (active)	41	96% (active)	89% (active)	36	94% (active)	89.2% (active)	47	94% (active)	89.5% (active)	42	92% (active)	86.5% (active)	36	96% (active)	90.5% (active)
COc1cc(/C=C/C(=O)Sc2ccccc2)cc(OC)c1O	1%	47%	74.7% (active)	0	58%	58.6%	-3	60%	59.2%	2	38%	75.7% (active)	2	70% (active)	51%	-2	58%	50.6%
CC(=O)OC1CCCc2c1nc1ccccc1[n+]2[O-] (stereo not given)	10%	-2%	8.6%	10	0%	4.55%	6	1%	0.5%	3	-3%	28.6%	15	4%	-10.5%	11	-5%	5.7%
c1ccc(CCCCc2ccncc2)cc1	1%	28%	87.3% (active)	1	13%	46.2%	0	47%	94% (active)	5	11%	63.6%	24	81% (active)	93.5% (active)	-3	18%	88.5% (active)
O=C(NCc1ccccc1)N1CCN(c2ccccc2)C1=O	-3%	3%	47%	-3	-5%	2.65%	-3	-1%	-2.15%	-4	13%	36.5%	4	12%	6.95%	-4	-4%	11.7%
COc1ccc(C(=O)NCCN2CCN3Cc4[nH]c5ccccc5c4CC3C2)cc1 (stereo not given)	-1%	3%	1.65%	-2	-5%	1.85%	-8	8%	-6.4%	-5	-2%	-17.6%	-5	1%	-5.05%	-11	-3%	11.7%
CCCC(=O)c1cc(O)c(O)c(CN(C)Cc2cc(Cl)cc(C)c2O)c1O	-8%	91% (active)	55%	3	97% (active)	52.5%	-11	94% (active)	50.5%	-16	90% (active)	60.6%	-7	97% (active)	49%	19	96% (active)	54.5%
